Paper PMC7862700, “An all-to-all approach to the identification of sequence-specific readers for epigenetic DNA modifications on cytosine”

What was measured:
Assay in all cases: DAPPL (digital affinity profiling via proximity ligation, sequencing); 10 mM Tris-HCl pH 7.5, 50 mM NaCl, 1 mM DTT, 4% glycerol, room temperature, 30 min; GST-TFs on glutathione beads, 16-mer random dsDNA library, 0.1% formaldehyde crosslink after washing; high values mean tight binding
FEV = target: T1, FEV (Homo sapiens, UniProt Q99581 1-238); conditions: protein: recombinant; tags: N-terminal GST; dsDNA, one strand shown
T1 sequence: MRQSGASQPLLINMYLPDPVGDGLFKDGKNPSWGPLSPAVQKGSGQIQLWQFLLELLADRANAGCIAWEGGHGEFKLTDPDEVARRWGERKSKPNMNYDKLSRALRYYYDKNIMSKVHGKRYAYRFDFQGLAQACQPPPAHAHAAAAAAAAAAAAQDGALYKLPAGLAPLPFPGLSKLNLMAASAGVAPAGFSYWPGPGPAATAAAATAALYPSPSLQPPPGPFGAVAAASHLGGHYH
Summary of the method: (§1)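 Binding signal is given per hexamer as its read frequency for a factor divided by its frequency in the tag-only sample. GST-fused human transcription factors were expressed in yeast, captured on glutathione beads, barcoded with DNA and pooled with that sample, then incubated with 200 nmole of a 16-mer random double-stranded DNA library in Tris/NaCl/DTT/glycerol buffer for 30 min at room temperature. The pools were then washed, crosslinked, proximity-ligated, amplified by PCR and sequenced on an Illumina NextSeq500.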

ETV5 = ETV5 (Homo sapiens, UniProt P41161 1-510); conditions: protein: recombinant; tags: N-terminal GST; dsDNA, one strand shown
Chain of ETV5 (P41161 whole entry): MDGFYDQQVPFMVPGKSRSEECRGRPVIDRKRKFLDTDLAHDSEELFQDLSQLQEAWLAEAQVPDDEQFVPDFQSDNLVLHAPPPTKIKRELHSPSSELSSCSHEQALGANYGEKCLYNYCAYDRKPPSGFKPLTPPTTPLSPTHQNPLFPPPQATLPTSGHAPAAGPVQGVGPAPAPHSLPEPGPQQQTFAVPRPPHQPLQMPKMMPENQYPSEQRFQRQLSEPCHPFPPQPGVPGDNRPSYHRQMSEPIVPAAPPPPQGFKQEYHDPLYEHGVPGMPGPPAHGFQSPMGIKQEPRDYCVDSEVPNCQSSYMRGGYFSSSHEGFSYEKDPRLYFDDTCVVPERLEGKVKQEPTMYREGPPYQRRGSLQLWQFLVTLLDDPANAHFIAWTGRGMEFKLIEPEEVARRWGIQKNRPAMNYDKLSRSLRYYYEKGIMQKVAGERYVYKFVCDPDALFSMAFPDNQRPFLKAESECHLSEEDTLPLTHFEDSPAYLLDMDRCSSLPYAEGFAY
Summary of the method: as §1

HSF1 = HSF1 (Homo sapiens, UniProt Q00613 1-529); conditions: protein: recombinant; tags: N-terminal GST; chain copies: 3; dsDNA, one strand shown
Chain of HSF1 (Q00613 whole entry): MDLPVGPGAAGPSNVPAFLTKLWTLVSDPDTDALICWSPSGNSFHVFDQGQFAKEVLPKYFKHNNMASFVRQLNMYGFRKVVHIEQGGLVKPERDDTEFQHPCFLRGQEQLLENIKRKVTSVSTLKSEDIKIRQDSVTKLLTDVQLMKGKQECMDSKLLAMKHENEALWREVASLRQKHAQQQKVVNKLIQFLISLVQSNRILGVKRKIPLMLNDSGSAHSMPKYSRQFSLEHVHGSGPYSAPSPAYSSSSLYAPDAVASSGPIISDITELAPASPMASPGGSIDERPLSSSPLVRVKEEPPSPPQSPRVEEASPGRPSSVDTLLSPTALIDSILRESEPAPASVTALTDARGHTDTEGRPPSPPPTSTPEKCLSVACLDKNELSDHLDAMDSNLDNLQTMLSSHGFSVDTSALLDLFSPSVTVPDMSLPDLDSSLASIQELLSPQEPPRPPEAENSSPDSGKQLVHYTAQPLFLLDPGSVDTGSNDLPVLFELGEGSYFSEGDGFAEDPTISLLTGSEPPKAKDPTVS
Summary of the method: as §1

SPIC = target: T2, SPIC (Homo sapiens, UniProt Q8N5J4 1-248); conditions: protein: recombinant; tags: N-terminal GST; dsDNA, one strand shown
T2 sequence: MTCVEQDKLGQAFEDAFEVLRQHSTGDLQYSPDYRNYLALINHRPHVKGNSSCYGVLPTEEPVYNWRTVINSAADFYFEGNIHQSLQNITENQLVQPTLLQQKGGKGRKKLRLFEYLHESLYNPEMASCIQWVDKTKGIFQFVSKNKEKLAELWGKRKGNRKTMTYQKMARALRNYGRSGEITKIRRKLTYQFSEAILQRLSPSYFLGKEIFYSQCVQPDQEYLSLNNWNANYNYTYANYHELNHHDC
Summary of the method: as §1

ELF4 = ELF4 (Homo sapiens, UniProt Q99607 1-663); conditions: protein: recombinant; tags: N-terminal GST; dsDNA, one strand shown
Chain of ELF4 (Q99607 whole entry): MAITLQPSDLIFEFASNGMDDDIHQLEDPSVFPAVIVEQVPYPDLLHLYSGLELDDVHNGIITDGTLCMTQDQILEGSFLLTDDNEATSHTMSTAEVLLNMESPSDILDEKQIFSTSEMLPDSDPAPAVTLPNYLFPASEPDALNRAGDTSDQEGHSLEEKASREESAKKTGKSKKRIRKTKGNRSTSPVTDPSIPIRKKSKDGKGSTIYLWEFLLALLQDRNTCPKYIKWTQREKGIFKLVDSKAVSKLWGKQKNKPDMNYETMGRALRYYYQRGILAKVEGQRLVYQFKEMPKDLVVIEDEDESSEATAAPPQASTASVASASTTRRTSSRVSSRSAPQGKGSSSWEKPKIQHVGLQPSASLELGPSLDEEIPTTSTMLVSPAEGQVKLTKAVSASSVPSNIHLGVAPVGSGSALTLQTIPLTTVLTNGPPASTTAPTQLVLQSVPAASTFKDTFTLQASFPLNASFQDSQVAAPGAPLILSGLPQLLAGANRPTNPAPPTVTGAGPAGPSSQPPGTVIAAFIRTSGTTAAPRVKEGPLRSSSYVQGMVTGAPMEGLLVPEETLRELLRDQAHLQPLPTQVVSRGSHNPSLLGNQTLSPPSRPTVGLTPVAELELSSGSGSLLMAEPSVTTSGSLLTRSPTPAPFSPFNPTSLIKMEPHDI
Summary of the method: as §1

ELK4 = target: T3, ELK4 (Homo sapiens, UniProt P28324-2 1-405); conditions: protein: recombinant; tags: N-terminal GST; dsDNA, one strand shown
T3 sequence: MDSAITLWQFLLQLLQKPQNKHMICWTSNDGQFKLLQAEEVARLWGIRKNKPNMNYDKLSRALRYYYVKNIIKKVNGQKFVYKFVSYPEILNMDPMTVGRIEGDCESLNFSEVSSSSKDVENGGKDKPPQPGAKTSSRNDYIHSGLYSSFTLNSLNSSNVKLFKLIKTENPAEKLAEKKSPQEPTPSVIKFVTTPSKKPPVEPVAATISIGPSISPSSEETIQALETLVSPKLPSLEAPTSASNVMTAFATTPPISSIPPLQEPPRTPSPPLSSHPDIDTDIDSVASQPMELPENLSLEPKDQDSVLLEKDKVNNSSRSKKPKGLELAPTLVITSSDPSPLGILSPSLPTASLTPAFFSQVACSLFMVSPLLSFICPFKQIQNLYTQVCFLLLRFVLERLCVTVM
Summary of the method: as §1

ETV2 = target: T4, ETV2 (Homo sapiens, UniProt O00321 1-342); conditions: protein: recombinant; tags: N-terminal GST; dsDNA, one strand shown
T4 sequence: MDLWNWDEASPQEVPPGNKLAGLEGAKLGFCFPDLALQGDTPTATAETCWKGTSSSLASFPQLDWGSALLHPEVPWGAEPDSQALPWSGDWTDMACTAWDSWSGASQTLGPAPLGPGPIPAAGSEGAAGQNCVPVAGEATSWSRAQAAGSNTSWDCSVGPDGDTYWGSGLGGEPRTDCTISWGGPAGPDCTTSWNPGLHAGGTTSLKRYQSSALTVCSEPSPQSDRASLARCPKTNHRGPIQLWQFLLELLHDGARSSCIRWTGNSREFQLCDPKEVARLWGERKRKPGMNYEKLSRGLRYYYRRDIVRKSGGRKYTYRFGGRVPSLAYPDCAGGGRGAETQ
Summary of the method: as §1

ELF3 = target: T5, ELF3 (Homo sapiens, UniProt P78545 1-371); conditions: protein: recombinant; tags: N-terminal GST; dsDNA, one strand shown
T5 sequence: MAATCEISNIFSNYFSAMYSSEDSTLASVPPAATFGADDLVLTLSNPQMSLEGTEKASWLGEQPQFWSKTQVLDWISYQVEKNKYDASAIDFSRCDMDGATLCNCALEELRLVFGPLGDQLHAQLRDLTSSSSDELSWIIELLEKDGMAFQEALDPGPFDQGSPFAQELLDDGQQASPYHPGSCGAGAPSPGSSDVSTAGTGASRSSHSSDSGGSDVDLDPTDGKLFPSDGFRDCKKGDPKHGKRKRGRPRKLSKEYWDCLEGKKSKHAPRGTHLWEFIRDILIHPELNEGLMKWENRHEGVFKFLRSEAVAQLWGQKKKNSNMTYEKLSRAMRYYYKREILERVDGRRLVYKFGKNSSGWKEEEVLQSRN
Summary of the method: as §1

CRX = CRX (Homo sapiens, UniProt O43186 1-299); conditions: protein: recombinant; tags: N-terminal GST; dsDNA, one strand shown
Chain of CRX (O43186 whole entry): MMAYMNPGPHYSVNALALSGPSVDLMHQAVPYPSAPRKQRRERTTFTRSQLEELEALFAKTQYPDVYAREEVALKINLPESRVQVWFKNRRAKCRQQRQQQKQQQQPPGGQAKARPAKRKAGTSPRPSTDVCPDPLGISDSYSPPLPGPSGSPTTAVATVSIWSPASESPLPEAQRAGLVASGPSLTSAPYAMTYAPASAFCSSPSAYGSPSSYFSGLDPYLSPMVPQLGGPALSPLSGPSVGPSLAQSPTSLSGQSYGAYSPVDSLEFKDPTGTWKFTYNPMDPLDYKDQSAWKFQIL
Summary of the method: as §1

ETV1 = ETV1 (Homo sapiens, UniProt P50549 1-477); conditions: protein: recombinant; tags: N-terminal GST; dsDNA, one strand shown
Chain of ETV1 (P50549 whole entry): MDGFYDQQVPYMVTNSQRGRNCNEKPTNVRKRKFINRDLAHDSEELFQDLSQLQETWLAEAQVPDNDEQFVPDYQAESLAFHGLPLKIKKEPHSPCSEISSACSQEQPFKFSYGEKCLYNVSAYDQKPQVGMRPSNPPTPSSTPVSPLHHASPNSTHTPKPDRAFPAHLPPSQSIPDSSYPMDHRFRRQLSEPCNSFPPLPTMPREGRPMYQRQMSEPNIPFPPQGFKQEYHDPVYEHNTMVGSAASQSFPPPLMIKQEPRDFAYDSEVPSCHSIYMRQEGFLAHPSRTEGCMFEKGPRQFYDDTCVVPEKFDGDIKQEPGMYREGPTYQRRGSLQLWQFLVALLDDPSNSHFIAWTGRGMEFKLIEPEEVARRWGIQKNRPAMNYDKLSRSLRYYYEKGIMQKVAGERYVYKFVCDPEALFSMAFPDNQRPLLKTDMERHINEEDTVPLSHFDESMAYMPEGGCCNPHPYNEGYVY
Summary of the method: as §1

ERF = target: T6, ERF (Homo sapiens, UniProt P50548 1-548); conditions: protein: recombinant; tags: N-terminal GST; dsDNA, one strand shown
T6 sequence: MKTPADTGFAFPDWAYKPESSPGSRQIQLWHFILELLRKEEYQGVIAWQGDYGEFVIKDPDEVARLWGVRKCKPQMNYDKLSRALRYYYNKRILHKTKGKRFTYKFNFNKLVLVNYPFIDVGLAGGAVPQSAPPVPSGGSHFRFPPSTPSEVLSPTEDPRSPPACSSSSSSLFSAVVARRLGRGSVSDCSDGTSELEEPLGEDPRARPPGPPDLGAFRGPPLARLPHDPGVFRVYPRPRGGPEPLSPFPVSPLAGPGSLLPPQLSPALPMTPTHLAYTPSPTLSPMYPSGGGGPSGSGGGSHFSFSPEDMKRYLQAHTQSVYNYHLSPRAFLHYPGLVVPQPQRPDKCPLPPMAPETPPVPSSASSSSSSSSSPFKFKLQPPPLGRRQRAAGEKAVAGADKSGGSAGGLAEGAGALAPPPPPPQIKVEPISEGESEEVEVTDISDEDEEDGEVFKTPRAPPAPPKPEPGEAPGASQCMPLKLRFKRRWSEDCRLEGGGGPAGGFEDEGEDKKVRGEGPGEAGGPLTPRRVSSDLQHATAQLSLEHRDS
Summary of the method: as §1

ETV3L = target: T7, ETV3L (Homo sapiens, UniProt Q6ZN32 1-361); conditions: protein: recombinant; tags: N-terminal GST; dsDNA, one strand shown
T7 sequence: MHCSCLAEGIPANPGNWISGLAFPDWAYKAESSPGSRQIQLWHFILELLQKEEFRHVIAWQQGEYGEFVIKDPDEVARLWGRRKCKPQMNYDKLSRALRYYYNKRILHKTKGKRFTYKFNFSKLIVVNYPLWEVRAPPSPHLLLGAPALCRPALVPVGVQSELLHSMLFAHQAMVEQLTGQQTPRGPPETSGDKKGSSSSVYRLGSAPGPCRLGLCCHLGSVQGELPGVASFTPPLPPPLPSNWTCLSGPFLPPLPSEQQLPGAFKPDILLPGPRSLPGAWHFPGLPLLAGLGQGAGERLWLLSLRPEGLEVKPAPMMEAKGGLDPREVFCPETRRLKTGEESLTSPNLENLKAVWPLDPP
Summary of the method: as §1

ETS2 = target: T8, ETS2 (Homo sapiens, UniProt P15036 1-469); conditions: protein: recombinant; tags: N-terminal GST; dsDNA, one strand shown
T8 sequence: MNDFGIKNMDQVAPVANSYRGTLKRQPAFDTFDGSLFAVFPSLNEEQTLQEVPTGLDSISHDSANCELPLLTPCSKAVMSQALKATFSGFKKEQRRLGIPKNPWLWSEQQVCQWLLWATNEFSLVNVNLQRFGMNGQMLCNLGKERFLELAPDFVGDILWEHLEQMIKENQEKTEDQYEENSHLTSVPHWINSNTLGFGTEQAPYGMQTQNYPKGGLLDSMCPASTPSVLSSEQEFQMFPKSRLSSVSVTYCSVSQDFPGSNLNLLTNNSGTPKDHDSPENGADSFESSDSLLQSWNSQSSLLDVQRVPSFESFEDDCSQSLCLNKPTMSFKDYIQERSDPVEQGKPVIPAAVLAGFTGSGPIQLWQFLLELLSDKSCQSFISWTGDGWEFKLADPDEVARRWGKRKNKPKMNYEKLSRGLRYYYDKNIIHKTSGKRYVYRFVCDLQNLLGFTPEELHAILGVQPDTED
Summary of the method: as §1

SPDEF = target: T9, SPDEF (Homo sapiens, UniProt O95238 1-335); conditions: protein: recombinant; tags: N-terminal GST; dsDNA, one strand shown
T9 sequence: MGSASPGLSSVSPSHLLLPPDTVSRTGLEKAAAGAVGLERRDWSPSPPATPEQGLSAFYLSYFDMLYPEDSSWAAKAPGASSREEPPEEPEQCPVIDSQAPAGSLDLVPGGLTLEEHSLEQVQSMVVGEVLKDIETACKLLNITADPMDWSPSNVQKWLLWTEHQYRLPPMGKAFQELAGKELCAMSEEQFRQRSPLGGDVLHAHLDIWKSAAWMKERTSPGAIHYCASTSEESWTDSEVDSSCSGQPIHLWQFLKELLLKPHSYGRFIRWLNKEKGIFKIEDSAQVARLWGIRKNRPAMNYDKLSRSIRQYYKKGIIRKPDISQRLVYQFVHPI
Summary of the method: as §1

ETV7 = target: T10, ETV7 (Homo sapiens, UniProt Q9Y603 1-341); conditions: protein: recombinant; tags: N-terminal GST; dsDNA, one strand shown
T10 sequence: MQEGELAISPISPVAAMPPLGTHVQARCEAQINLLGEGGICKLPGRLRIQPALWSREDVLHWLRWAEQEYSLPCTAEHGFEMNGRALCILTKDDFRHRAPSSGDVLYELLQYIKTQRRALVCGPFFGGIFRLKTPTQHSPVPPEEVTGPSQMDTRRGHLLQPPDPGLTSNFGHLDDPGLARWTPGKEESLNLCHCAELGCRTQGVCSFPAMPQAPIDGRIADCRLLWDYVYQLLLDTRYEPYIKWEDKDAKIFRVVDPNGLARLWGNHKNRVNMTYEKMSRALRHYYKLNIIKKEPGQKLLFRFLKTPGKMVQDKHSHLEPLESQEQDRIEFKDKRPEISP
Summary of the method: as §1

ELF5 = target: T11, ELF5 (Homo sapiens, UniProt Q9UKW6-2 1-255); conditions: protein: recombinant; tags: N-terminal GST; dsDNA, one strand shown
T11 sequence: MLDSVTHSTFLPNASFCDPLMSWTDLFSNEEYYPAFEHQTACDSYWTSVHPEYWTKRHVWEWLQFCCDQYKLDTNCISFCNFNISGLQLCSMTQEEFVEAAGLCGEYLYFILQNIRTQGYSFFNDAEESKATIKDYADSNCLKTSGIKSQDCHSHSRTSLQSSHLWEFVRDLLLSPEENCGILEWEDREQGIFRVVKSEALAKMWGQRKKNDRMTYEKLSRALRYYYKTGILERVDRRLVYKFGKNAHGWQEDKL
Summary of the method: as §1

ETV3 = target: T12, ETV3 (Homo sapiens, UniProt P41162-2 1-143); conditions: protein: recombinant; tags: N-terminal GST; dsDNA, one strand shown
T12 sequence: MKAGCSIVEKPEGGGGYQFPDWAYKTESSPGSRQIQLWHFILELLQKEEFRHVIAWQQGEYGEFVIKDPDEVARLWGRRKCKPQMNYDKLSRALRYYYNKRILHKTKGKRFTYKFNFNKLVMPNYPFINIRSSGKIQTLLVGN
Summary of the method: as §1

ETV6 = ETV6 (Homo sapiens, UniProt P41212 1-452); conditions: protein: recombinant; tags: N-terminal GST; dsDNA, one strand shown
Chain of ETV6 (P41212 whole entry): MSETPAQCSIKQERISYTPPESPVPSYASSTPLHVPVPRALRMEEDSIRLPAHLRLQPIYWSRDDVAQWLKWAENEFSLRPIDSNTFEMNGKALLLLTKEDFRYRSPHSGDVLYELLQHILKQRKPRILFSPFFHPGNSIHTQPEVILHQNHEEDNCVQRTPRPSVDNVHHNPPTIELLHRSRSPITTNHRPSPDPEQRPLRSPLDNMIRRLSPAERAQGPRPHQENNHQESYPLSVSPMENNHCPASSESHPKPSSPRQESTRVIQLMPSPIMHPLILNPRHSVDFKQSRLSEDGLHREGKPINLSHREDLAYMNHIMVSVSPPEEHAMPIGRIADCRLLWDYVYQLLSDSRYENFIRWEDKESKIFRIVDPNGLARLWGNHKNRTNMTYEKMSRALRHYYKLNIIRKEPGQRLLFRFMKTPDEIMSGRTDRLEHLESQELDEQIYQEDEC
Summary of the method: as §1

Question: Which results are given for ATTCGT?
Answer: binding signal (FEV): 1.12 fold enrichment (6-mer frequency, TF over GST control); binding signal (ETV5): 1.19 fold enrichment (6-mer frequency, TF over GST control); binding signal (HSF1): 1.27 fold enrichment (6-mer frequency, TF over GST control); binding signal (SPIC): 1.25 fold enrichment (6-mer frequency, TF over GST control); binding signal (ELF4): 1.24 fold enrichment (6-mer frequency, TF over GST control); binding signal (ELK4): 1.11 fold enrichment (6-mer frequency, TF over GST control); binding signal (ETV2): 1.16 fold enrichment (6-mer frequency, TF over GST control); binding signal (ELF3): 1.37 fold enrichment (6-mer frequency, TF over GST control); binding signal (CRX): 1.28 fold enrichment (6-mer frequency, TF over GST control); binding signal (ETV1): 1.14 fold enrichment (6-mer frequency, TF over GST control); binding signal (ERF): 1.22 fold enrichment (6-mer frequency, TF over GST control); binding signal (ETV3L): 1.16 fold enrichment (6-mer frequency, TF over GST control); binding signal (ETS2): 1.26 fold enrichment (6-mer frequency, TF over GST control); binding signal (SPDEF): 1.18 fold enrichment (6-mer frequency, TF over GST control); binding signal (ETV7): 1.34 fold enrichment (6-mer frequency, TF over GST control); binding signal (ELF5): 1.11 fold enrichment (6-mer frequency, TF over GST control); binding signal (ETV3): 1.28 fold enrichment (6-mer frequency, TF over GST control); binding signal (ETV6): 1.11 fold enrichment (6-mer frequency, TF over GST control)
